Bioassay records from PubChem BioAssay.
mHTT CaM bind: disrupts binding of mutant huntingtin to calmodulin; P42858; AlphaScreen His-mHTT/GST-CaM binding, luminescence; inhibition, % at 15 µM; 3.6% of 190,000 active;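 further: 0% = both proteins with DMSO and 100% = one protein alone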
Pf apPOL inh: Pf-apPOL DNA polymerase inhibition | Recombinant Pf-apPOL, molecular beacon fluorescence, 1.5 h | inhibition, % at 10 µM | AID 1794808 | 0.25% of 210,000 active
* marks the source's active call; other numbers are inactive results; x = no result shown. An excerpt weighted towards active compounds, which were near 3.5% of everything screened. No stated cut-off is given here; in the data, active means inhibition above about 50%; inactive means the rest.

SMILES | mHTT CaM bind | Pf apPOL inh
Cc1ccc(C)c(NC(=O)N2CCN(Cc3nc4cccnc4n3-c3ccccc3)CC2)c1 | 0.2 | 8.0
CN(Cc1ccsc1)C(=O)c1ccc(F)cc1 | -6.6 | -3.6
CC12CCC(CC1N)C2 (stereo unspecified) | 54.5* | 22.4
CC1(C(=O)NCc2ccccc2)CCCN(S(=O)(=O)c2cccs2)C1 (stereo unspecified) | -2.5 | -1.8
Cc1ccc(-c2nc(C3CCN(S(=O)(=O)c4c(C)c(C)cc(C)c4C)CC3)no2)cc1 | -12.7 | -4.2
Cc1cccc(NC(=O)C2CN(S(C)(=O)=O)CC23CCCCC3)c1 (stereo unspecified) | -0.8 | 2.7
COc1ccc(C)cc1NC(=O)c1cc(C)n(CCN(C)C)c1C | 51.0* | 2.8
Cc1ccccc1C(=O)N1CCCC(c2ccnc(Nc3cccc(F)c3)n2)C1 (stereo unspecified) | 99.5* | -2.0
C[C@@]12CCC=C[C@H]1[C@H](c1ccc(/C=C/c3ccccc3)cc1F)N(Cc1ccccc1)C2=O | 16.6 | -1.4
CCCCOc1ccc2c(c1)/C(=C(/C(Cl)=C(Cl)Cl)[N+](=O)[O-])N2 | 14.0 | -32.1
Cc1ccc(NC(=O)CCN2C(=O)c3ccncc3C2=O)c(Cl)c1 | -4.0 | -7.0
O=C1OCCN1C(=O)[C@H]1[C@H](c2ccc([N+](=O)[O-])cc2)C(c2cccc(Cl)c2)=NN1c1ccccc1 | 55.2* | -1.4
c1coc(-c2nccs2)c1 | x | 2.5
O=C(COc1nsnc1N1CCCCC1)Nc1ccc(Br)cc1 | 51.0* | -8.9
Cc1cc(-c2nnc(NC(=O)c3ccn(C)n3)o2)c(C)o1 | 67.5* | -6.4
Cc1cc(=O)oc2cc(OCC3CCNCC3)ccc12 | -2.8 | -6.5
O=S(=O)(c1cccnc1)N1CCC(n2c(-c3ccsc3)nc3cccnc32)C1 (stereo unspecified) | 11.5 | -4.6
CC(=O)c1ccc(C(=O)Nc2cccc(-c3nc4ccccc4[nH]3)c2)cc1 | 27.4 | -0.1
CC1CCCCN1S(=O)(=O)c1ccc(C(=O)Nc2nc(-c3ccccn3)cs2)cc1 (stereo unspecified) | 100.0* | -9.1
O=C1CCC[C@@H]2C[C@@]3(C[C@@H]4CCN1[C@H]24)Nc1cc(Cl)ccc1NC3=NCc1ccccc1 | 62.5* | -3.0
O=C(NC1CC1)c1cccc(OCC2CCCN(C(=O)c3ccsc3)C2)c1 (stereo unspecified) | 3.8 | -2.3
COc1ccc(NS(=O)(=O)c2cc(C(=O)Nc3ccccc3C)ccc2C)cc1 | -3.0 | -3.3
Cc1ccc(C2=CC(c3cccc(C)c3)n3nnnc3N2)cc1 (stereo unspecified) | -14.0 | 4.0
CCn1cc(C2CC(C(F)(F)F)n3nccc3N2)c(C)n1 (stereo unspecified) | -6.6 | x
Clc1ccc(-c2csc(Nc3ccccc3)n2)cc1 | x | 0.2
SMILES | mHTT CaM bind | Pf apPOL inh
COc1ccc(-c2ccc([C@H]3[C@@H]4C=CCC[C@@]4(C)C(=O)N3Cc3ccccc3)c(F)c2)cc1 | 16.6 | -2.9
Cc1ccccc1/C=C1/SC(=Nc2ccccc2)NC1=O | 48.0 | -1.3
COc1ccc(NC(=O)C2CC(=O)N(C)C(=Nc3ccc(Cl)c(C(F)(F)F)c3)S2)cc1 (stereo unspecified) | 5.0 | 7.1
CCOCCCNC(=O)N1CC(CC)Oc2ccc(C)cc21 (stereo unspecified) | -1.2 | -6.2
COc1ccc(/C=C2\Sc3ccccc3C2=O)cc1Br | 13.0 | -6.6
Cc1cc(C)c(CNC(=O)c2cn3c(n2)CN(CC(C)C)CC3)c(C)c1 | 70.7* | -0.5
Cc1ccc(-c2ccc(CN3C(C)C(=O)N(Cc4cn(CCC5OCCO5)nn4)CCS3(=O)=O)cc2)cc1 (stereo unspecified) | -0.6 | -3.6
COc1ccc(C2=COC3(CCCN(C(=O)c4cccc(F)c4)C3)C2)cc1 (stereo unspecified) | -64.5 | -6.6
Cc1ccccc1C(=O)N1C(C(=O)NCc2ccncc2)COC12CCCC(C)C2 (stereo unspecified) | 13.7 | -3.2
CC(=O)Nc1cc(C(=O)NC2CCCCC2C)ccc1Sc1ccc(F)cc1 (stereo unspecified) | -4.0 | -18.1
CC(C)C(=O)NC(/C=C/c1ccccc1)c1cc([N+](=O)[O-])c2cccnc2c1O (stereo unspecified) | 5.0 | -3.9
Cc1ccccc1Nc1nccc(C2CCCN(C(=O)c3ccco3)C2)n1 (stereo unspecified) | 21.4 | -4.0
O=C(NCc1ccc(N2CCCC2)cc1)c1ccc(N2CCNC(c3ccccc3)C2)nc1 (stereo unspecified) | 79.4* | 0.2
O=C(CSc1cn(Cc2cccc(F)c2)c2ccccc12)N1CCCCC1 | 27.0 | 2.9
c1ccc(-c2nc(-c3ccc4c(c3)sc3ccccc34)c(-c3ccccc3)[nH]2)cc1 | 54.9* | x
Cc1ccc(-c2cc(-c3ccc(F)cc3)c(C#N)c(N)n2)o1 | 88.0* | -3.9
CCN1c2cc(C)ccc2-n2cccc2C12CCN(C(=O)NCc1ccc(F)cc1)CC2 | 93.1* | 1.5
Cc1cc(=O)[nH]c(-c2cnccn2)n1 | 94.3* | -16.9
O=C(c1ccc(C#CC2(O)CCCCC2)cc1)N1CCN(c2ccc([N+](=O)[O-])cc2)CC1 | 55.6* | -0.6
CSc1nc(N)nc(SCc2ccc(Cl)c(Cl)c2)c1C#N | 74.0* | -0.3
O=C(c1cccs1)N1CCCC(c2ccnc(Nc3ccccc3F)n2)C1 (stereo unspecified) | 29.7 | -1.2
Cn1cc(C(=O)N2CCN(c3ccccn3)CC2)c2cccnc21 | -10.5 | -0.2
Clc1ccc(C2Oc3ccccc3C3=C2C(c2cccs2)n2ncnc2N3)cc1 (stereo unspecified) | 56.0* | -7.7
OCc1cn(-c2ccccc2)nc1-c1cccnc1 | -2.8 | -0.8
O=C(CSc1ccc(-c2cccnc2)nn1)Nc1ccc2c(c1)OCO2 | -4.1 | 3.5
SMILES | mHTT CaM bind | Pf apPOL inh
Cc1ccc(-n2[nH]c(=O)c(C=c3c(C)c(C#N)c4nc5ccccc5n4c3=O)c2O)cc1Cl | 51.0* | 3.3
O=C(CCSc1ccccc1)N1CCN(c2ccc(-c3ccccn3)nn2)CC1 | 100.0* | 1.3
Cc1[nH]n2c(=O)cc(-c3ccccc3)nc2c1-c1ccccc1 | 10.7 | -5.3
COc1ccc2[nH]cc(CCN3CC(C(=O)Nc4ccc(C)cc4)CC3=O)c2c1 (stereo unspecified) | 37.5 | -7.0
CC(C)C1C(=O)N(Cc2cn(CCC3OCCO3)nn2)CCS(=O)(=O)N1Cc1ccc(-c2ccccc2Cl)cc1 (stereo unspecified) | 66.1* | -1.1
O=C(NCc1ccc(F)cc1)N1CCC(CCOc2ccncc2)CC1 | -5.1 | -3.9
CCc1ccc(CNC(=O)CCC(=O)N2CC3CCCN3c3ccccc32)cc1 (stereo unspecified) | 55.4* | -2.5
O=S(=O)(c1cnc[nH]1)N1CC(c2nc(-c3cccnc3)no2)C2(CCOCC2)C1 (stereo unspecified) | 2.1 | -5.0
Cc1cc(C)n2nc(SC(C)C(=O)NCc3ccccc3Cl)nc2n1 (stereo unspecified) | -1.0 | 59.9*
Cc1ccc(-c2nocc2CCC(=O)NCc2ccccc2)cc1 | -10.8 | -4.1
COc1cccc(CC(=O)N2CCC(c3nc4ccncc4n3C)C2)c1 (stereo unspecified) | -1.0 | -3.1
COCOCCn1cc(CN2CCS(=O)(=O)N(Cc3ccc(-c4ccc(F)nc4)cc3)C(C(C)C)C2=O)nn1 (stereo unspecified) | -7.6 | -3.5
NC(=O)c1nn2c(C(F)(F)F)cc(-c3ccc(Cl)cc3)nc2c1Cl | 0.0 | 0.9
O=C(Nc1ncn[nH]1)c1cccc(Br)c1 | 6.8 | 1.1
CCN(Cc1ccccc1)S(=O)(=O)c1cc(C(=O)Nc2ccc(F)c(F)c2)ccc1F | -26.0 | 53.4*
COc1cc2c(C(=O)N3CCN(Cc4ccccc4)CC3)cn(C)c(=O)c2cc1OC | 4.0 | -9.7
COc1cccc(-c2nc(-c3ccsc3)c(-c3ccccc3)[nH]2)c1OC | 44.0 | -5.4
CCCCOC(=O)COc1cc2oc(=O)cc(C)c2cc1CC | -4.3 | 2.3
